Test systems include SK-MEL-2 melanoma; EKVX NSCLC; SN12C renal; UO-31 renal; TK-10 renal; CAKI-1 renal; A498 renal; CCRF-CEM leukemia; MOLT-4 leukemia; SR leukemia; OVCAR-8 ovarian; OVCAR-5 ovarian; OVCAR-4 ovarian; SK-OV-3 ovarian; IGROV1 ovarian; OVCAR-3 ovarian; NCI/ADR-RES ovarian; ACHN renal; RPMI-8226 leukemia; HS 578T breast.
Assay in all cases: NCI-60 one-dose screen, 48 h (100 = growth as untreated, 0 = no growth, -100 = all killed)
Conditions in all cases: 10 µM unless noted

About 83,000 compounds went through this panel and 20% of them were active in at least one assay; those are over-represented in the sample as a whole.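 Activity criterion: percent growth below 10, measured after cells in 96-well plates were exposed to a single compound concentration for 48 hours.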 Unmarked numbers belong to inactive results. Calls of active or inactive are those of the source.

Turning to `CCC(=O)c1cc([N+](=O)[O-])c(Br)s1`, the growth with SK-MEL-2 melanoma is 106%; with EKVX NSCLC, 104%; with SN12C renal it was 103%; in the test with UO-31 renal, 74.7%; in the test with TK-10 renal, 96.6%; in the test on CAKI-1 renal it was 95.8%. In addition, the growth in the test on A498 renal was 87%; in the test on CCRF-CEM leukemia, 1.7% (active); with MOLT-4 leukemia it was 33.9%; in the test with SR leukemia, -19.5% (active); in the test with OVCAR-8 ovarian it was 91.4%; in the test on OVCAR-5 ovarian, 99%. For the same compound, the growth was 109% in the test with OVCAR-4 ovarian; 95.8% in the test with SK-OV-3 ovarian; 105% in the test on IGROV1 ovarian; 82.4% in the test on OVCAR-3 ovarian; 105% with NCI/ADR-RES ovarian.
`Nc1cc(-c2ccccc2)ccc1O`: the growth was 120% in the test on SK-MEL-2 melanoma; 96.4% in the test with EKVX NSCLC; 104% with SN12C renal; 93.4% in the test on UO-31 renal; 127% with TK-10 renal; 104% in the test with ACHN renal. For the same compound, the growth in the test with A498 renal was 93%; with CCRF-CEM leukemia it was 37.2%; in the test with MOLT-4 leukemia it was 25.1%; in the test on SR leukemia, 28.7%; in the test on RPMI-8226 leukemia, -11.7% (active); with OVCAR-8 ovarian it was 62.7%. Also, the growth in the test on OVCAR-5 ovarian was 104%; in the test on OVCAR-4 ovarian, 91.4%; in the test on SK-OV-3 ovarian, 113%; in the test with IGROV1 ovarian, 115%; in the test with NCI/ADR-RES ovarian it was 88.4%.
As to `NC(=S)Nc1ccc2c(c1)Cc1ccccc1-2`, the growth is 89.6% in the test with SK-MEL-2 melanoma; 67.1% with EKVX NSCLC; 89.4% in the test on SN12C renal; 55.2% with UO-31 renal; 121% with TK-10 renal; 92.1% in the test on CAKI-1 renal. Moreover, the growth in the test with A498 renal is 110%; in the test with CCRF-CEM leukemia, 70.5%; in the test with SR leukemia it was 84.9%; in the test with RPMI-8226 leukemia, 62.1%; with OVCAR-8 ovarian, 84.5%; in the test with OVCAR-5 ovarian it was 101%. The growth with OVCAR-4 ovarian was 83.4%; with SK-OV-3 ovarian it was 98.1%; in the test on IGROV1 ovarian it was 88.3%; with OVCAR-3 ovarian it was 98.3%; in the test on HS 578T breast, 88.2%; in the test on NCI/ADR-RES ovarian, 88.2%.
Take `O=C1/C(=C/c2ccccc2)CCC/C1=C\c1ccccc1`: the growth was 99.7% in the test with SK-MEL-2 melanoma; 96.1% in the test on EKVX NSCLC; 93.2% in the test with SN12C renal; 88.1% with UO-31 renal; 104% with TK-10 renal; 84.3% in the test on CAKI-1 renal. Further, the growth was 84.6% in the test with A498 renal; 76.3% with CCRF-CEM leukemia; 73% in the test on MOLT-4 leukemia; 67.4% with SR leukemia; -3.31% (active) in the test with RPMI-8226 leukemia; 91.7% with OVCAR-8 ovarian. The growth was 120% in the test with OVCAR-5 ovarian; 94.1% in the test with OVCAR-4 ovarian; 99.6% in the test on SK-OV-3 ovarian; 80% in the test on IGROV1 ovarian; 65.1% with OVCAR-3 ovarian; 101% with HS 578T breast. In addition, the growth with NCI/ADR-RES ovarian was 95.2%.
Turning to `O=C1C=Cc2ccccc2/C1=C/c1nc(-c2ccccc2)oc1O`, the growth with SK-MEL-2 melanoma is 99.1%; in the test on EKVX NSCLC, 78.7%; with SN12C renal it was 94.8%; with UO-31 renal, 65.5%; with TK-10 renal it was 136%; with CAKI-1 renal it was 86.8%. Further, the growth in the test with A498 renal is 113%; with CCRF-CEM leukemia, 110%; in the test with MOLT-4 leukemia, 96.5%; in the test on SR leukemia, 91.1%; in the test with RPMI-8226 leukemia, 104%; in the test on OVCAR-8 ovarian, 94.7%. The growth was 97.2% in the test on OVCAR-5 ovarian; 85.2% with OVCAR-4 ovarian; 86.6% with SK-OV-3 ovarian; 71.8% with IGROV1 ovarian; 91.6% in the test with OVCAR-3 ovarian; 102% in the test on HS 578T breast. The growth in the test on NCI/ADR-RES ovarian was 85.7%.
As to `COc1c(C)c2c(c(O)c1C/C=C(\C)CCC(=O)O)C(=O)OC2`, the growth in the test with SK-MEL-2 melanoma is 43.8%; in the test on EKVX NSCLC, 48.2%; in the test with SN12C renal, 34.4%; with UO-31 renal, 27.9%; with TK-10 renal it was 42%; in the test with CAKI-1 renal, 6.69% (active). The growth in the test on A498 renal was 61.7%; in the test on CCRF-CEM leukemia it was 26.1%; in the test with MOLT-4 leukemia, 25.9%; with SR leukemia it was 14%; with RPMI-8226 leukemia it was 57.8%; in the test on OVCAR-8 ovarian, 11.9%. In addition, the growth is 44.5% in the test with OVCAR-4 ovarian; 45.2% with SK-OV-3 ovarian; 12.9% in the test with IGROV1 ovarian; 34.4% with OVCAR-3 ovarian; 72% in the test on HS 578T breast; 31.2% in the test on NCI/ADR-RES ovarian.
As for `CCc1cccc(CC)c1N1C(=O)C=CC1=O`, the growth in the test with SK-MEL-2 melanoma is 107%; in the test on EKVX NSCLC it was 113%; in the test on SN12C renal, 129%; in the test on UO-31 renal, 90.3%; with TK-10 renal, 104%; with ACHN renal, 102%. In addition, the growth in the test with A498 renal is 100%; in the test with CCRF-CEM leukemia it was 17%; with MOLT-4 leukemia, -10% (active); with OVCAR-8 ovarian, 112%; with OVCAR-5 ovarian, 116%; in the test with OVCAR-4 ovarian it was 111%. The growth in the test with SK-OV-3 ovarian was 121%; in the test on OVCAR-3 ovarian, 97%; in the test with HS 578T breast it was 108%; with NCI/ADR-RES ovarian, 118%.
Take `[Cl-].[Rh+3].c1ccc(-c2ccnc3c2ccc2c(-c4ccccc4)ccnc23)cc1.c1ccc(-c2ccnc3c2ccc2c(-c4ccccc4)ccnc23)cc1.c1ccc(-c2ccnc3c2ccc2c(-c4ccccc4)ccnc23)cc1`: the growth in the test with SK-MEL-2 melanoma is 95.9%; with EKVX NSCLC, 81.1%; in the test on SN12C renal it was 85.8%; with UO-31 renal, 51.4%; in the test with TK-10 renal it was 107%; in the test with CAKI-1 renal, 86.1%. Moreover, the growth with CCRF-CEM leukemia is 76.2%; in the test on MOLT-4 leukemia it was 104%; in the test on SR leukemia it was 89.4%; in the test with RPMI-8226 leukemia, 91.1%; in the test with OVCAR-5 ovarian, -2.79% (active); with OVCAR-4 ovarian, 84.8%. In addition, the growth in the test on SK-OV-3 ovarian is 77.9%; in the test with IGROV1 ovarian, 66.5%; with OVCAR-3 ovarian, 69.8%; in the test on NCI/ADR-RES ovarian, 95.7%.
`COC(=O)C(=[N+]=[N-])C(=O)c1ccc([N+](=O)[O-])o1`: the growth is 95.5% in the test on SK-MEL-2 melanoma; 111% in the test with EKVX NSCLC; 90.9% with SN12C renal; 89.7% in the test on UO-31 renal; 67.1% in the test with ACHN renal; 104% in the test with CAKI-1 renal. Further, the growth with A498 renal is 69.1%; with CCRF-CEM leukemia, 83.9%; in the test with MOLT-4 leukemia it was 93.6%; in the test with SR leukemia it was 58.4%; in the test with RPMI-8226 leukemia, 78.8%; with OVCAR-8 ovarian, 82%. Besides, the growth is 106% with OVCAR-4 ovarian; 97.2% with SK-OV-3 ovarian; 97.6% with IGROV1 ovarian; 88.3% with OVCAR-3 ovarian; 90.3% in the test on HS 578T breast; 93.1% with NCI/ADR-RES ovarian.

The values are drawn from PubChem BioAssay (NCI).
